Most compounds without a hit are left out; they make up all but 7.9% or so of the library.
FMDV antiviral = High Throughput Screening for Foot and Mouth Disease Virus Antivirals | Potency, µM (top dose mostly 57.9 µM), without a hit: at the top dose activity change, negative = inhibition, usual class: inhibitors | FMDV antiviral cell-based qHTS | AID 1159524, 2015 | 1.2% of 410,000 active; calls by dose curve; tested in HEK293T cells; also: read-out not given here; potency is read from the fitted curve at half-maximal effect; nearly all actives have a fitted effect of over 45% in size
MARV entry inh = qHTS for inhibitors of binding or entry into cells for Marburg Virus; Marburg virus pseudotyped entry inhibition, cell reporter; Potency, µM (top dose mostly 37.8 µM), for the others: top-dose activity change, negative = inhibition, hits mostly inhibitors; 1.8% of 300,000 active; AID 540276, 2011; calls by dose curve; tested in HEK293 cells; also: potency is read from the fitted curve at half-maximal effect
HCMV antiviral = qHTS Assay for inhibitors of the human cytomegalovirus (HCMV); 4.5% of 410,000 active; HFF cells, HCMV-luciferase reporter, 72 h; stronger effect = lower value; AID 1259415, 2018; activity change, negative = inhibition, % at 57.5 µM; in the data active = activity change below about -60%; inconclusive = no clear call, values can overlap the other calls; inactive = above about -39%
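Compounds were evaluated in HFFs infected with an HCMV luciferase reporter virus (MOI 1 PFU/cell). Luciferase in lysates collected 72 h post infection served as the replication measure.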
LASV entry inh = qHTS for Inhibitors of binding or entry into cells for Lassa Virus; Lassa virus pseudotype entry inhibition, cell reporter; Potency, µM (doses to about 37.9 µM), without a hit: at the top dose activity change, negative = inhibition, actives largely listed as inhibitors; 1.2% of 300,000 active; AID 540256, 2011; calls by dose curve; tested in HEK293 cells; also: potency is read from the fitted curve at half-maximal effect; nearly all actives have a fitted effect of over 50% in size
HCV inhibitor = qHTS Assay for Inhibitors of Hepatitis C Virus (HCV); 3.4% of 340,000 active; Potency, µM (titrated, usually from 41.8 µM), for the others: at the highest dose activity change, negative = inhibition, actives largely listed as inhibitors; Huh7.5.1 HCVcc-Cre infection, luciferase reporter, 44 h; active = well fitted inhibition curve with a large enough effect; inconclusive = small, poorly fitted or top-dose-only effect, or another doubt; inactive = no such curve, though single readings can be large or run the other way; also: potency is read from the fitted curve at half-maximal effect
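Whole-lifecycle infectious HCVcc-Cre system; cells 1,000/well, compound then virus (~0.5 moi) added 4 h after plating, 44 h culture. Luciferase read 15 sec following 15 min substrate incubation, room temp.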
Numbers without * were called inactive; ! = not active in a repeat; [ ] = remark or other dose. % is scaled to controls: 0 for no effect and ±100 for the full control effect.

CS(=O)(=O)N1CCc2ccc(NC(=O)C3CCCO3)cc2C1 (configuration not stated) was read as FMDV antiviral -1%, MARV entry inh -7%[46.1 µM], HCMV antiviral 22, LASV entry inh -1%[46.1 µM] and HCV inhibitor 7%.
`CCCc1oc2ccc(NS(=O)(=O)c3ccc(OC)cc3)cc2c1C(=O)OCC` gave FMDV antiviral 23%, HCMV antiviral -83* and LASV entry inh 1µM*.
Cn1nc(-c2ccccc2F)c2cc(C(=O)NCc3ccc(Cl)cc3)sc21 was read as FMDV antiviral inconclusive, MARV entry inh -28%[46.1 µM], HCMV antiviral -71* and LASV entry inh 0%[46.1 µM].
`O=C(CCn1c(=O)c2cccn2c2cccnc21)NCc1cccc(Br)c1` gave FMDV antiviral -8%, HCMV antiviral -61* and LASV entry inh -4%[46.1 µM].
`COc1ccc2sc(N(CCCN(C)C)C(=O)c3nc4ccccc4s3)nc2c1` gave FMDV antiviral 0%, MARV entry inh 10%[46.1 µM], HCMV antiviral 40, LASV entry inh 28% and HCV inhibitor 4%.
For CC(C)(C)OC(=O)N1CCC(C(=O)Nc2cccc(C(=O)NCCCCc3ccccc3)c2)CC1 the results were FMDV antiviral 18µM*, HCMV antiviral -3 and HCV inhibitor inconclusive.
CC(=O)NC(c1ccc(Cl)cc1)c1ccc2cccnc2c1O (configuration not stated) was read as FMDV antiviral -8%, HCMV antiviral -99* and HCV inhibitor 4.5µM*.
`COCCOc1ccc(C(F)(F)F)cc1NC(=O)c1ccccc1` gave FMDV antiviral 8%, MARV entry inh 17%, HCMV antiviral 13, LASV entry inh inconclusive and HCV inhibitor -5%.
For N/C(=N\OC(=O)c1ccc(Cl)c(Cl)c1)c1ccccn1 the results were FMDV antiviral -53%, MARV entry inh inconclusive, HCMV antiviral 114, LASV entry inh inconclusive and HCV inhibitor 17%.
COc1ccc(-c2cc(C(=O)N/N=C/c3ccc4c(c3)OCO4)c3ccccc3n2)c(OC)c1 was read as FMDV antiviral -6%, MARV entry inh 4µM*, HCMV antiviral -7, LASV entry inh 2.5µM* and HCV inhibitor inconclusive.
Cc1[nH]c2ccc(-c3nnc(SCC(=O)c4ccccc4F)o3)cc2c1C was read as FMDV antiviral -1%, MARV entry inh inconclusive, HCMV antiviral -3, LASV entry inh 8.9µM* and HCV inhibitor inconclusive.
CC1=C(C(=O)OCc2ccccc2)C(/C=C/c2ccccc2)NC(=S)N1 (configuration not stated) was read as FMDV antiviral inconclusive, MARV entry inh inconclusive, HCMV antiviral -33, LASV entry inh 13µM* and HCV inhibitor 8.9µM*.
Cc1ccc(-c2noc(C3CCCN(C(=O)c4ccccc4Br)C3)n2)cc1 (configuration not stated) was read as FMDV antiviral 5%, HCMV antiviral inconclusive and HCV inhibitor 10µM*.
Cc1ccc(C2(C)NC(=O)N(CC(=O)Nc3cc(S(=O)(=O)N4CCOCC4)ccc3C)C2=O)cc1 (configuration not stated) was read as FMDV antiviral -25%, MARV entry inh -4%, HCMV antiviral -101*, LASV entry inh -17% and HCV inhibitor 7%.
For CC(C)c1ccc(OCc2ccc(C(=O)N3CCCC3)o2)cc1 the results were FMDV antiviral 5%, MARV entry inh 10%[46.1 µM], HCMV antiviral 32, LASV entry inh -28%[46.1 µM] and HCV inhibitor inconclusive.
CCOC(=O)C1=C(C)NC(C)=C(C(=O)OCCNC(=O)c2cccnc2)C1c1cccc([N+](=O)[O-])c1 (configuration not stated) was read as FMDV antiviral -17%, MARV entry inh inconclusive, LASV entry inh -24% and HCV inhibitor -6%.
CC[C@@]1(C(=O)OC)N[C@H](CN(C)C(=O)Nc2ccccc2)[C@@H]2C(=O)N(Cc3ccccc3)C(=O)[C@@H]21 was read as FMDV antiviral -20%, HCMV antiviral -15 and HCV inhibitor 15%.
Screening O=C(CN1CCOCC1)N/N=C/c1c(O)ccc2ccccc12 returned FMDV antiviral -5%, MARV entry inh inconclusive, HCMV antiviral 48, LASV entry inh 11µM* and HCV inhibitor inconclusive.
COc1cccc(NC(=O)CSc2nnc(-c3cccs3)o2)c1 was read as FMDV antiviral 9%, MARV entry inh inconclusive, HCMV antiviral 266 and LASV entry inh 6%[46.1 µM].
For Cc1cccc(N2CCN(C(=O)CNC(=O)c3cccc([N+](=O)[O-])c3)CC2)c1C the results were FMDV antiviral inconclusive, MARV entry inh inconclusive, HCMV antiviral -64*, LASV entry inh -20% and HCV inhibitor 11µM*.
For CC(=O)N(CN1C(=O)CCC1=O)c1ccc(Cl)c(Cl)c1 the results were FMDV antiviral 11µM*, HCMV antiviral -66* and HCV inhibitor 8%.
Screening COCc1c(C#N)c(NCc2cc(OC)c(OC)c(OC)c2)nc(C)c1[N+](=O)[O-] returned FMDV antiviral 14µM*, MARV entry inh inconclusive, HCMV antiviral -34, LASV entry inh inconclusive and HCV inhibitor 11µM*.
For CCc1ccc(NC(=O)CCC(=O)Nc2nnc(C(C)C)s2)cc1 the results were FMDV antiviral 7%, HCMV antiviral -17 and HCV inhibitor 12%.
`CCOc1nc(-c2ccc(C)cc2)ccc1-c1noc(COC)n1` gave FMDV antiviral -4%, MARV entry inh -4%, HCMV antiviral 30, LASV entry inh 2% and HCV inhibitor 10µM*.
COc1ccc(NS(=O)(=O)c2ccc3c(c2)oc(=O)n3C)c(OC)c1 was read as FMDV antiviral -12%, MARV entry inh -4%, HCMV antiviral -6 and HCV inhibitor -6%.
For COc1cc(NC(=O)c2cnc(N)o2)cc(C(=O)Nc2cccc(C(F)(F)F)c2)c1 the results were FMDV antiviral 18µM*, HCMV antiviral inconclusive and HCV inhibitor inconclusive.
For COc1nc(N)nc(NC(=O)c2cccs2)c1N=O the results were FMDV antiviral inconclusive, MARV entry inh -17%[46.1 µM], HCMV antiviral -78*, LASV entry inh 10% and HCV inhibitor -5%.
`CC(=O)N1CCc2cc(S(=O)(=O)N3c4ccccc4CC3C)ccc21` (configuration not stated) gave MARV entry inh inconclusive, HCMV antiviral -77*, LASV entry inh inconclusive and HCV inhibitor inconclusive.
Screening O=C(Nc1ncc2c(n1)-c1ccccc1CC2)C1CC1 returned FMDV antiviral 14%, MARV entry inh 17%[46.1 µM], HCMV antiviral -7, LASV entry inh inconclusive and HCV inhibitor inconclusive.
For O=[N+]([O-])c1cc(-c2nc(-c3ccncc3)no2)ccc1Cl the results were FMDV antiviral -21%, MARV entry inh 23%, HCMV antiviral -64*, LASV entry inh 1% and HCV inhibitor 4%.
Screening COc1cccc(CNc2ccc([N+](=O)[O-])c(NCC(=O)O)n2)c1 returned FMDV antiviral 0%, MARV entry inh -9%[14.2 µM], HCMV antiviral 8, LASV entry inh 4% and HCV inhibitor 11%.
